Read-out in test [1]: C-C motif chemokine 2 (Homo sapiens) (UniProt P13500)
The experiment in a line: BSK_KF3CT_MCP1: BioMAP Diversity Plus: KF3CT Assay for Monocyte Chemoattractant Protein 1 (MCP1/CCL2) Biomarker Activity (AID 2283073). As to conditions: primary human keratinocytes with fibroblasts; actives raise or lower the signal. In a few lines:
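ELISA readout of MCP-1 after 24 h chemical dosing of a human skin primary co-culture of keratinocytes and foreskin fibroblasts. Activity was fitted in both directions against DMSO.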

Read-out in test [2]: Matrix Metallopeptidase 9 (MMP9), MMP9 (gene 4318)
Put plainly: BSK_KF3CT_MMP9: BioMAP Diversity Plus: KF3CT Assay for Matrix Metallopeptidase 9 (MMP9) Biomarker Activity (AID 2283074).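 For AC50: MMP9 protein level quantified by ELISA in the co-culture.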 Conditions: primary human keratinocytes with fibroblasts; actives raise or lower the signal. An outline of the steps:
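Human keratinocyte/foreskin fibroblast co-culture; compound added; 24 h; MMP-9 by ELISA; bidirectional fit vs DMSO baseline.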

Read-out in another test: CD40, CD40 (gene 958)
The experiment in a line: BSK_LPS_CD40: BioMAP Diversity Plus: LPS Assay for CD40 Biomarker Activity (AID 2283076). As to conditions: primary human HUVEC with PBMC; actives raise or lower the signal. In a few lines: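 Cells were dosed, incubated 24 h, then assayed for CD40 by ELISA. Gain or loss of signal was analysed relative to DMSO controls. The culture paired human umbilical vein endothelium with peripheral blood mononuclear cells.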

Read-out in test [3]: E-selectin (Homo sapiens) (UniProt P16581)
The experiment in a line: BSK_LPS_Eselectin: BioMAP Diversity Plus: LPS Assay for Eselectin Biomarker Activity (AID 2283077). Conditions: primary human HUVEC with PBMC; actives raise or lower the signal. An outline of the steps: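 Primary human vascular co-culture (endothelium plus PBMC) was dosed with chemical, then E-selectin quantified by ELISA at 24 h. Endpoint values derive from bidirectional curve fitting relative to DMSO.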

Read-out in test [4]: Interleukin-8 (IL8), CXCL8 (gene 3576)
Put plainly: BSK_LPS_IL8: BioMAP Diversity Plus: LPS Assay for Interleukin-8 (IL8) Biomarker Activity (AID 2283078). Conditions: primary human HUVEC with PBMC; actives raise or lower the signal. An outline of the steps: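 Readout is IL-8 by ELISA, taken 24 h after compounds were added to LPS-stimulated endothelial/PBMC co-cultures. Both increases and decreases relative to DMSO control were scored through bidirectional fitting.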

Test [5] in a line: BSK_LPS_SRB: Viability Assessment in the BioMAP Diversity Plus: LPS Assay (AID 2283079).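 Note: total protein by sulforhodamine B absorbance as a cytotoxicity measure; measured one day after compound addition; fitted in both directions against DMSO so loss or gain of signal counts.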 Conditions: primary human HUVEC with PBMC. An outline of the steps: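 Readout is SRB absorbance at 560 nm (0.1% stain, TCA-fixed parallel cultures) as a total-protein cytotoxicity measure. Cells: primary human umbilical vein endothelium plus peripheral blood mononuclear cells, 24 h after chemical exposure; DMSO served as baseline.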

Read-out in test [6]: Interleukin-1 alpha (IL1a), IL1A (gene 3552)
Put plainly: BSK_LPS_IL1a: BioMAP Diversity Plus: LPS Assay for Interleukin-1 alpha (IL1a) Biomarker Activity (AID 2283080). As to conditions: primary human HUVEC with PBMC; actives raise or lower the signal. In a few lines:
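ELISA read-out of IL-1 alpha from a human primary vascular co-culture (endothelium plus PBMC) under LPS, sampled 24 hours post-dosing. Activity was fitted in both directions relative to DMSO controls.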

Read-out in test [7]: Monocyte Chemoattractant Protein-1 (MCP1), CCL2 (gene 6347)
The experiment in a line: BSK_LPS_MCP1: BioMAP Diversity Plus: LPS Assay for Monocyte Chemoattractant Protein-1 (MCP1) Biomarker Activity (AID 2283081).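 For AC50: secreted MCP-1 protein quantified by ELISA in culture supernatant.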 As to conditions: primary human HUVEC with PBMC; actives raise or lower the signal. In a few lines: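 Human endothelial–PBMC co-cultures were dosed with chemical, then LPS-driven MCP-1 levels were quantified by ELISA at 24 h. Activity in either direction was fitted versus DMSO negative control.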

A short description of test [8]: BSK_LPS_PGE2: BioMAP Diversity Plus: LPS Assay for Prostaglandin E2 (PGE2) Biomarker Activity (AID 2283082).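 For AC50: secreted prostaglandin E2 measured by ELISA in LPS-stimulated co-culture.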 Conditions: primary human HUVEC with PBMC; actives raise or lower the signal. In a few lines:
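HUVEC plus human PBMC co-culture stimulated with LPS; secreted PGE2 quantified by ELISA 24 h after chemical dosing. Activity fitted bidirectionally against DMSO baseline; parallel SRB staining (0.1% SRB after 10% TCA fixation, 560 nm) flags overt cytotoxicity.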

Read-out in test [9]: Macrophage colony-stimulating factor (MCSF), CSF1 (gene 1435)
Put plainly: BSK_LPS_MCSF: BioMAP Diversity Plus: LPS Assay for Macrophage colony-stimulating factor (MCSF) Biomarker Activity (AID 2283083). Conditions: primary human HUVEC with PBMC; actives raise or lower the signal. An outline of the steps:
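ELISA readout of M-CSF after 24 h compound exposure in a human endothelial/PBMC co-culture. Activity, in either direction, is fitted relative to DMSO vehicle.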

Several values for one entry are separate records, joined by “and”; a condition that tells them apart may be missing. Equal values may be shown once. Some compounds were tested as several samples or in several runs, with calls that do not always agree. Activity calls are given as the source filed them. Rule for the calls: active = hit-call score of the fitted dose curve at least 0.9, where 1 is the maximum; inactive = score below 0.9.

E-selectin (Homo sapiens), sequence (P16581 whole entry, looked up): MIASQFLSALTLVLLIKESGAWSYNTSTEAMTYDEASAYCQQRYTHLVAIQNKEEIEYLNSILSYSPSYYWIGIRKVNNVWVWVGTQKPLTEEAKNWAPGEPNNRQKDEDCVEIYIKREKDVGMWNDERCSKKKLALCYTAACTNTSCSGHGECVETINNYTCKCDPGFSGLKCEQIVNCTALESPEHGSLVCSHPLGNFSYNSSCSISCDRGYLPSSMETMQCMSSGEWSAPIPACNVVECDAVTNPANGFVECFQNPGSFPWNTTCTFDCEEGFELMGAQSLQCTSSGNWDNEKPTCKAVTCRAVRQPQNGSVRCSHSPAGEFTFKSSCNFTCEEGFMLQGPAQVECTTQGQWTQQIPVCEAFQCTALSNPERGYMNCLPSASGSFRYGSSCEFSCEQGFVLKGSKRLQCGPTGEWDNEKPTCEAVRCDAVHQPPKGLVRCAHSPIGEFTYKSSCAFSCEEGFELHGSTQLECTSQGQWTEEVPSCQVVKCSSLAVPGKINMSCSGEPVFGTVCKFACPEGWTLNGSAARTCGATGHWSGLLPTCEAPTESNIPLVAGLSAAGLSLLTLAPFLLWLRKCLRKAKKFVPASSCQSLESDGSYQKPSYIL

Take `CCO[Si](CCCN=C=O)(OCC)OCC`: the outcome is “inactive” in test [1]; “inactive” in test [2]; “inactive” in the test with CD40, CD40 (gene 958); “inactive” in test [3]; “inactive” in [4]; “inactive” in test [5]. Further, the result in test [6], in test [7], in [8] and in test [9] was inactive.

In general, AC50 refers to the midpoint of the concentration-response curve, whichever way the signal moves. Turning to `c1ccc2c(c1)ccc1cc3c(ccc4ccccc43)cc12`, the outcome in test [1] is “inactive”; in test [2], “inactive”; in the test with CD40, CD40 (gene 958), “inactive”; in test [3] it was “inactive”; in test [4], “inactive”; in test [5], “inactive”. In addition, the result in [6], in test [7], in [8] and in test [9] was inactive. Further, the AC50 in test [4] was 1.84 µM (active).

Regarding `C/C=C\C/C=C/CCCCCCCCOC(C)=O`, the AC50 in [1] was 20 µM (active); in test [2], 29.5 µM (active); in the test with CD40, CD40 (gene 958), 20 µM (active); in test [3], 30.9 µM (active); in test [4], 34 µM (active); in [6], 35.1 µM (active). The AC50 in test [7] was 30.5 µM (active); in test [8], 35.5 µM (active); in [9], 24.7 µM (active). In addition, in test [5], the outcome was inactive.

Turning to `O=Nc1ccc(O)cc1`, the outcome was “inactive” in [1]; “inactive” in test [2]; “inactive” with CD40, CD40 (gene 958); “inactive” in test [3]; “inactive” in [4]; “inactive” in [5]. The result in test [6], in test [7], in test [8] and in test [9] was inactive.

On to `CC(C)C(=O)C(C)C`, for which the outcome was “inactive” in test [1]; “inactive” in test [2]; “inactive” in the test with CD40, CD40 (gene 958); “inactive” in [3]; “inactive” in test [4]; “inactive” in [5]. Also, the outcome in test [6], in test [7], in [8] and in [9] was inactive.

Take `CN1C(=O)N(C)C(O)C1O` (centres undefined): the outcome in [1] is “inactive”; in test [2], “inactive”; in the test with CD40, CD40 (gene 958), “inactive”; in test [3], “inactive”; in test [4], “inactive”; in test [5] it was “inactive”. In addition, the result in test [6], in test [7], in test [8] and in [9] was inactive. Besides, the AC50 with CD40, CD40 (gene 958) was 1.5 µM (active).

Regarding `c1ccc2c(c1)ccc1ncccc12`, the result in test [1], in test [3], in test [4], in [8] and in test [9] was inactive. In addition, the AC50 in [2] was 20 µM (active); with CD40, CD40 (gene 958) it was 20 µM (active); in test [5] it was 20 µM (active); in [6], 20 µM (active); in [7] it was 3.97 µM (active).

In the case of `C=CC(=O)OCC(Br)CBr` (centres undefined), the outcome in test [1] and in [8] was inactive. For the same compound, the AC50 in test [2] is 28.1 µM (active); with CD40, CD40 (gene 958), 15.6 µM (active); in [3] it was 20 µM (active); in test [4], 12.5 µM (active); in [5] it was 31 µM (active); in test [6], 18.3 µM (active). Further, the AC50 in [7] is 30 µM (active); in test [9], 20 µM (active).

Turning to `CCCCC(CC)COCC1CO1` (centres undefined), the outcome in test [1] is “inactive”; in test [2], “inactive”; with CD40, CD40 (gene 958) it was “inactive”; in [3] it was “inactive”; in [4], “inactive”; in [5] it was “inactive”. In addition, the outcome in test [6], in test [7], in [8] and in [9] was inactive.

`C=CCOc1c(Br)cc(Br)cc1Br`: the figures for the AC50 in test [1], in test [2] and in test [7] were 12.2 µM (active), 20 µM (active) and 0.054 µM (active), respectively. Also, the outcome is “inactive” with CD40, CD40 (gene 958); “inactive” in [3]; “inactive” in test [4]; “inactive” in test [5]; “inactive” in [6]; “inactive” in test [8]. The result in [9] was inactive.

Regarding `CCO[Si](C)(OCC)OCC`, the outcome in test [1] was “inactive”; in [2], “inactive”; in the test with CD40, CD40 (gene 958), “inactive”; in [3] it was “inactive”; in [4], “inactive”; in [5], “inactive”. In addition, the outcome in test [6], in test [7], in test [8] and in [9] was inactive.

As to `Nc1ccc(N)c(Cl)c1`, the result in [1], in test [3] and in test [4] was inactive. The concentration at half-maximal activity (AC50) is 20 µM (active) and 18.3 µM (active) in test [2]; 3.22 µM (active) and 2.55 µM (active) in the test with CD40, CD40 (gene 958); 13.9 µM (active) in test [3]; 7.92 µM (active) in [4]; 25.9 µM (active) and 32.6 µM (active) in test [5]; 4.62 µM (active) and 33.4 µM (active) in test [6]. Further, the AC50 in [7] was 32.7 µM (active) and 32.2 µM (active); in [8] it was 20 µM (active) and 13 µM (active); in test [9], 8.8 µM (active) and 15.4 µM (active).

For the compound `N#[N+]c1ccc2c(S(=O)(=O)[O-])cccc2c1O`, the outcome in test [1] is “inactive”; in test [2] it was “inactive”; with CD40, CD40 (gene 958), “inactive”; in test [3], “inactive”; in test [4] it was “inactive”; in [5] it was “inactive”. Besides, the result in test [6], in [7], in test [8] and in [9] was inactive.

With `S=C(NC1CCCCC1)NC1CCCCC1`, the outcome was “inactive” in [1]; “inactive” in test [2]; “inactive” with CD40, CD40 (gene 958); “inactive” in [3]; “inactive” in test [4]; “inactive” in test [5]. Moreover, the outcome in test [6], in [7], in [8] and in [9] was inactive.

For `O=C(Nc1ccccc1SSc1ccccc1NC(=O)c1ccccc1)c1ccccc1`, the outcome in test [1], in test [2], in [3], in [7] and in test [8] was inactive. Also, the AC50 with CD40, CD40 (gene 958) is 4.75 µM (active); in test [4] it was 5.19 µM (active); in [5], 5.31 µM (active); in test [6] it was 2.65 µM (active); in test [9], 5.44 µM (active).

Take `O=C(c1ccc(O)cc1)c1ccc(O)cc1O`: the outcome in test [1] was “inactive”; with CD40, CD40 (gene 958) it was “inactive”; in [3] it was “inactive”; in [4] it was “inactive”; in test [5], “inactive”; in test [6] it was “inactive”. Moreover, the outcome in test [7], in test [8] and in [9] was inactive. In test [2], the AC50 is 18.4 µM (active) and 11.2 µM (active).

Take `CC(C)(c1cc(Br)c(OCCO)c(Br)c1)c1cc(Br)c(OCCO)c(Br)c1`: the AC50 in test [1] was 16.2 µM (active); in test [2], 7.47 µM (active); in the test with CD40, CD40 (gene 958), 11.9 µM (active); in [5] it was 16.2 µM (active); in [8] it was 0.121 µM (active). The outcome in [3], in test [4], in test [6], in test [7] and in [9] was inactive.

Consider `CCCCCCCCc1ccc(Nc2ccc(CCCCCCCC)cc2)cc1`, for which the outcome was “inactive” in [1]; “inactive” in test [2]; “inactive” in the test with CD40, CD40 (gene 958); “inactive” in test [3]; “inactive” in test [4]; “inactive” in [5]. For the same compound, the result in [6], in test [7], in [8] and in test [9] was inactive.

Values taken from PubChem BioAssay (EPA / NIEHS).
